15-hLO-2 inh: 15-hLO-2 (ALOX15B) enzyme inhibition; AID 881; 0.56% of 110,000 active; O15296; Potency, µM (doses to about 57.1 µM), without a hit: top-dose activity change, negative = inhibition, hits mostly inhibitors; purified 15hLO-2, xylenol orange hydroperoxide absorbance; also: potency is read from the fitted curve at half-maximal effect; nearly all actives have a fitted effect of over 60% in size
Target sequence (O15296 whole entry, looked up): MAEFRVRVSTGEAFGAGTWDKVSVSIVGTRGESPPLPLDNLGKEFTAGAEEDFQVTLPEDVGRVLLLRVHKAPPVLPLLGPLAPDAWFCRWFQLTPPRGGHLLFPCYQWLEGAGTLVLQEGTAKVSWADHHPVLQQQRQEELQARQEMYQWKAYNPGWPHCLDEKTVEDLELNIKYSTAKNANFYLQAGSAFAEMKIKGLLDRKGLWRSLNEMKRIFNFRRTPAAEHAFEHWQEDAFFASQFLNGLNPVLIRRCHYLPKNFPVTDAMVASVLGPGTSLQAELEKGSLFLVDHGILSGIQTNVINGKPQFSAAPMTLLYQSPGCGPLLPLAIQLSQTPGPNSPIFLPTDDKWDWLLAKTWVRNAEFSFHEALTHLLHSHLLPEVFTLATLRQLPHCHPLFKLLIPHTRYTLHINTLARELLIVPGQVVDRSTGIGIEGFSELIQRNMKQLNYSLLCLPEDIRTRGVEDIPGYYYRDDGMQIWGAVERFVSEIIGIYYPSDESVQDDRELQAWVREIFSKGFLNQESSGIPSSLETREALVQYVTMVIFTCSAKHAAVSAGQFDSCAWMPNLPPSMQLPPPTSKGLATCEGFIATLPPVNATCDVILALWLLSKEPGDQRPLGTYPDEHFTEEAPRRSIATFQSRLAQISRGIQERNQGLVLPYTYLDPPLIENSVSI
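Purified human 15hLO-2 (50 nM final) preincubated with compounds 15 min at room temperature in 25 mM Hepes pH 7.5, 0.01% Triton X-100, then 45 uM arachidonic acid added for 90 min; hydroperoxide detected via ferrous/xylenol orange, 573/405 nm absorbance ratio.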
IMPase inh: cell-permeable inhibitors of inositol monophosphatase (IMPase). CHO-M1 cells, IP1 accumulation, HTRF TR-FRET ratio. P97697. 120,000 tested, under 10 active. inhibition (IP1 accumulation), % at 46.1 µM; active = well fitted curve in the direction sought with a large enough effect in the signal ratio, not every such curve was filed as active; inconclusive = small, poorly fitted or top-dose-only effect, or a change in a side signal; inactive = no such curve, though single readings can be large or run the other way; the % refers to the signal ratio;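 also: cells stimulated with carbachol in lithium chloride buffer; plate controls were DMSO basal wells for no effect and reference inhibitor wells for full effect; higher means more IMPase inhibition seen as more IP1 and lower FRET ratio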
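Measured: the HTRF emission ratio (665/620 nm) plus the 620 nm donor channel, each fitted to the Hill equation to give AC50. Cells were CHO-M1 given compounds up to 46 uM and a 30 min carbachol stimulation at 37C.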
PNC assembly inh: blocks assembly of the perinucleolar compartment; activity change (PNC), negative = inhibition, % at 10 µM; PC3M PTB-GFP, PNC prevalence imaging, 16 h; stronger effect = lower value; 3.1% of 140,000 active; AID 2417;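 active = readout at or below -70, meaning at least 70% loss of cells showing the perinucleolar compartment, a nuclear body marking cancer cells; inconclusive = readout between -30 and a set limit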;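 also: plate controls were DMSO wells for no effect and camptothecin positive control wells for full effect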
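PC3M cells stably expressing PTB-GFP, 750–1000 cells/well, treated 16 h at 37 °C with compound (23 nl of library stock), in duplicate. After paraformaldehyde fixation and Hoechst stain, imaged at 20x; PNC prevalence scored by image analysis.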
12-hLO inh: blocks human 12-lipoxygenase activity; 0.12% of 150,000 active; Potency, µM (doses to about 57.1 µM), for the others: at the highest dose activity change, negative = inhibition, hits mostly inhibitors; AID 1452; purified 12-hLO, xylenol orange hydroperoxide absorbance; also: potency is read from the fitted curve at half-maximal effect; nearly all actives have a fitted effect of over 55% in size
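Hydroperoxide output read as Fe(III)-xylenol orange absorbance, 573-to-405 nm ratio, after 30 min reaction with 40 uM arachidonic acid. Enzyme: 150 nM purified human 12hLO, 15 min compound preincubation; 25 mM Hepes pH 7.0, room temperature.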
* = called active by the depositor; ? = inconclusive; nt = not tested or not shown; [ ] = dose if it differs, or a comment. Only some compounds are listed: those with a hit (about 3% of all), similar ones and a draw of the others. Unless noted, calls follow the shape of the dose curve; as a rule, active = well fitted curve in the direction sought with a large enough effect; inconclusive = small, poorly fitted or top-dose-only effect, or another doubt; inactive = no such curve, though single readings can be large; an effect the other way counts as inactive or inconclusive. Unless noted, % is scaled to controls: 0 for no effect and ±100 for the full control effect.

SMILES	15-hLO-2 inh	IMPase inh	PNC assembly inh	12-hLO inh
O=C(N/N=C/c1cc2c3c(c1O)CCCN3CCC2)c1ccccc1O	nt	nt	-112.8*	-14.9%
O=c1c2ccccc2n2c(-c3ccc(F)cc3)nnc2n1Cc1ccccc1	nt	nt	-101.6*	0.9%
CC(C)(Oc1ccc(Cl)cc1)C(=O)Nc1ccc(-c2nc3ncccc3o2)cc1	nt	-3.3	nt	nt
O=c1cc(-c2cccc(F)c2)[nH]c2ccc(Cl)cc12	13.4%[0.0915 µM]	nt	nt	0.8%[0.00818 µM]
Cc1[nH]c2ccccc2c1C(=O)COC(=O)Cn1c(C(F)(F)F)nc2ccccc21	nt	nt	-105.2*	-5.5%
COc1ccccc1C(=O)Nc1ccc(S(=O)(=O)Nc2ncccn2)cc1	nt	-7.0	nt	nt
CC(C)Cc1nnc(NC(=O)c2ccc([N+](=O)[O-])cc2)s1	-0.5%	-1.3	?	2.6%
Cc1[nH]c(=O)[nH]c(=O)c1/C=N/NC(=O)[C@H](C)NC(=O)OC(C)(C)C	-2.7%	-4.7	-106.0*	3.2%
COCCn1c(=O)c(-c2cccc(C#N)c2)nc2cnc(N(C)C)nc21	-1.5%	nt	nt	nt
COC1=C(N)C(=O)c2nc(-c3nc(C(=O)O)c(C)c(-c4ccc(OC)c(OC)c4O)c3N)ccc2C1=O	nt	nt	-114.6*	-5.1%
CCC1CSC(Nc2ccc(C(=O)/C=C/c3ccc(OC)c(OC)c3)cc2)=N1 (configuration not stated)	nt	nt	52.4	-6.2%
CCOC(=O)NCC(C)(C)CNC(=O)OCC	-3.4%	-7.1	-116.6*	-0.8%
CCOC(=O)c1ccccc1NC(=O)c1n[nH]c(=O)c2ccccc12	nt	nt	?	-0.7%
O=C(Cn1cc2c(n1)CCCCC2)N1CCCCC1	nt	-4.0	-119.3*	-0.7%
CC(/C=N/NC(=O)c1c(Br)cnn1C)=C\c1ccccc1	nt	nt	?	-0.8%
Clc1ccc2c(c1)N(CCCN1CCCC13CCCCC3)c1ccccc1S2	-3.2%[11.4 µM]	nt	nt	-3.6%[11.4 µM]
CC1CCCC(C)N1C(=O)CSc1nnc(CSc2ncccn2)n1C (configuration not stated)	5.8%	1.2	-100.0*	-2.5%
CC(=O)CCc1ccc(OC(=O)c2cccnc2)cc1	nt	-1.4	-100.0*	-2.1%
COc1ccc(Br)cc1/C(C)=N/NC1=NCCN1	18.4%	10.8	-17.0	2.6%
O=C(CN1CCCCC1)Nc1cccc(Oc2ccccc2)c1	23.3%	4.9	-105.7*	-3.7%
CC(Oc1ccccc1)C(=O)Nc1ccc(S(=O)(=O)NCC2CCCO2)cc1 (configuration not stated)	0.5%	-2.0	?	-4.1%
Cc1cc(C(=O)O)ccc1[C@H](N)C(=O)O	8.6%	1.7	nt	-4.3%
COC(=O)C1=C(C(=O)OC)[C@@H]2N(C)c3ccc(OC)cc3[C@@]23C[C@@H](C(=O)OC)N(S(=O)(=O)c2ccc4c(c2)OCCN4C)C3=N1	nt	nt	nt	-6.2%[11.4 µM]
Cn1cc(Cl)c(C(=O)NNC(=S)NC2CCCCC2)n1	nt	nt	-109.0*	-0.1%
CCSC(C)CC1C/C(=N/O)c2c(CC)noc2C1 (configuration not stated)	-17.6%	11.1	-86.0*	-6.0%
SMILES	15-hLO-2 inh	IMPase inh	PNC assembly inh	12-hLO inh
Cn1c(=O)n(CC(=O)N2CCOCC2)c2ccccc21	nt	-12.0	40.2	6.4%
CCCCCOc1ccc(Br)cc1/C(C)=N/NC1=NCCN1	nt	?	-88.5*	-6.9%
CC(C)C1=Nc2cccc3cccc(c23)N1	10µM*	6.6	68.9	-2.7%
CCn1c(NC(=S)Nc2ccccc2)nc2ccccc21	25.1µM*	2.2	35.6	?
CC#CCN1c2ccccc2[C@]23C[C@@H](C(=O)OC)N(S(=O)(=O)c4ccc(C)cc4)C2=NC(C(=O)OC)=C(C(=O)OC)[C@H]13	nt	nt	nt	0.6%[11.4 µM]
Cc1cn(S(=O)(=O)c2ccc(Br)c3ccccc23)cn1	2.0%	?	?	0.4%
C=CCNC(=S)Nc1ccc(Br)cc1F	nt	-4.3	-87.8*	-5.0%
COc1ccc(-n2c(=S)[nH]c3cc(C(=O)NCCCN4CCCC4=O)ccc3c2=O)c(OC)c1	-15.2%	-2.0	-25.7	1.1%
Cc1ccc(S(=O)(=O)Cc2ccc(C(=O)N3CCCC3)o2)cc1	6.4%	4.0	-86.6*	-1.0%

Bioassay records from PubChem BioAssay.
